Experimental data taken from the supplement of paper PMC8726507.

What follows are molecules tested on Plasmodium falciparum NF54-HGL (transmission to Anopheles stephensi) (assay: percentage of barcode signal found in uninfected mosquitoes (transmission-blocking activity); higher = stronger blocking of transmission to mosquito, active = 80 or more). Settings: 10 µM; gametocyte preincubation time 24 h; readout time post-feed 8 days.
Procedure: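 The mixture was fed to Anopheles stephensi in 96-well plates as blood meals tagged with DNA-barcoded Asaia bacteria. Eight days later, mosquitoes were classed infected or uninfected by luminescence (mean + 5 SD of unfed controls). Barcodes were quantified by Luminex MagPlex-TAG in the pooled uninfected and infected Asaia cultures, background-corrected, and the score is % of barcode signal in uninfected mosquitoes = 100*Iu/(Iu+Ii).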

SMILES	percentage of barcode signal found in uninfected mosquitoes
Cc1cc2ccccc2n1CC(=O)N1CC(C(=O)N2CCCCC2)Oc2ccccc21 (configuration not stated)	34.8% (inactive)
COc1nc2ccc(Br)cc2cc1[C@@H](c1ccccc1)[C@@](O)(CCN(C)C)c1cccc2ccccc12	-3.2% (inactive)
OCCc1ccc(Nc2nccc(-c3nnc4ccccn34)n2)cc1	77% (inactive)
CC(Oc1ccccc1)C(=O)Nc1nc(-c2ccccn2)cs1 (configuration not stated)	84.2% (active)
Cc1cc(NC(=O)c2ccc(S(=O)(=O)N(Cc3ccccc3)C(C)C)cc2)no1	35.4% (inactive)
C[C@]1(O)C[C@@H](c2nc(-c3ccc4ccc(-c5ccccc5)nc4c3)c3c(N)nccn32)C1	80.6% (active)
c1csc(-c2cnc3sc(NCC4CCOCC4)nn23)c1	38.7% (inactive)
COc1ccc(-c2cnc3ccc(N4CCCC4)nn23)cc1OC	75.3% (inactive)
CCc1nc2ccccc2n1CC(O)COc1cc(C)ccc1Cl (configuration not stated)	41.3% (inactive)
CCN(CC)S(=O)(=O)c1ccc(Cl)c(C(=O)Nc2ccc3nc(C)sc3c2)c1	86.1% (active)
NCC(=O)N1CCn2c(nc(-c3ccccc3)c2Nc2ccc3c(c2)OCO3)C1	80.9% (active)
O=C(NCCN1CCCC1)c1cc(NCCCCN2CCC(F)(F)CC2)nc2ccc(Cl)cc12	91.2% (active)
Cc1nn2c(O)c3c(nc2c1-c1ccc(F)cc1)CCCC3	9.19% (inactive)
Cc1cc(C(=O)Nc2cnn(Cc3ccc(Cl)cc3Cl)c2)no1	42.7% (inactive)
CS(=O)(=O)N1CCC(CCn2nc(Cc3cccc4ccccc34)c3c(N)ncnc32)CC1	45.3% (inactive)
CC(C)(C)C1CCC(CC2=C(O)C(=O)c3ccccc3C2=O)CC1 (configuration not stated)	83.7% (active)
O=C(Nc1nnc(-c2ccc(Cl)cc2)o1)c1cccc(C(F)(F)F)c1	-0.664% (inactive)
Cc1nc(-c2cccc(NCc3ccccc3)c2)[nH]c1C	2.32% (inactive)
O=C(Nc1nnc(-c2ccc(Cl)s2)o1)c1ccc(Cl)s1	0.515% (inactive)
Cc1cc(Nc2ccncc2)n2nc(C)c(-c3ccccc3Cl)c2n1	53.9% (inactive)
Cc1ccc2oc(-c3cc(NC(=O)Cc4ccccc4)ccc3Cl)nc2c1	24% (inactive)
Nc1ncnc2c1ncn2C[C@@H](O)[C@@H](O)C(=O)O	39.9% (inactive)
